# Experimental data as given in PMC6707232.
# Columns and labels:
# Experiment in all cases: cross-linking mass spectrometry
# Conditions in all cases: not determined
# [1] = biological target: COPS3 (UniProt Q9UNS2)
# [2] = biological target: COPS7B (UniProt Q9H9Q2)
# [3] = biological target: ELOB (UniProt Q15370)
# Chain of UniProt Q15370 (Q15370 whole entry): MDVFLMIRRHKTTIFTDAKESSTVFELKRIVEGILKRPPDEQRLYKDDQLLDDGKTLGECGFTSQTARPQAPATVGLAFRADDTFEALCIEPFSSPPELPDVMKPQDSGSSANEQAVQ
# Chain of UniProt Q9UNS2 (Q9UNS2 whole entry): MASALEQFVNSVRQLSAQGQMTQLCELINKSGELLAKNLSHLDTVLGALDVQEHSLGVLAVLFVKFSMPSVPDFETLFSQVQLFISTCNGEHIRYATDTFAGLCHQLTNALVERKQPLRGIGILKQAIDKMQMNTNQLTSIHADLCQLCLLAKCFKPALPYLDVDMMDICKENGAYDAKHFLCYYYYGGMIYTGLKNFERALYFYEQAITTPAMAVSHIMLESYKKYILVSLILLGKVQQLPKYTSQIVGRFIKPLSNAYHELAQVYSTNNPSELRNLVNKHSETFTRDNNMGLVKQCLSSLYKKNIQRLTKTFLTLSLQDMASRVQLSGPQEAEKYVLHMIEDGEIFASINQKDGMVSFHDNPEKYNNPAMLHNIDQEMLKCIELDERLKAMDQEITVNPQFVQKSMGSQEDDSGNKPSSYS
# Chain of GPS1 (Q13098 whole entry): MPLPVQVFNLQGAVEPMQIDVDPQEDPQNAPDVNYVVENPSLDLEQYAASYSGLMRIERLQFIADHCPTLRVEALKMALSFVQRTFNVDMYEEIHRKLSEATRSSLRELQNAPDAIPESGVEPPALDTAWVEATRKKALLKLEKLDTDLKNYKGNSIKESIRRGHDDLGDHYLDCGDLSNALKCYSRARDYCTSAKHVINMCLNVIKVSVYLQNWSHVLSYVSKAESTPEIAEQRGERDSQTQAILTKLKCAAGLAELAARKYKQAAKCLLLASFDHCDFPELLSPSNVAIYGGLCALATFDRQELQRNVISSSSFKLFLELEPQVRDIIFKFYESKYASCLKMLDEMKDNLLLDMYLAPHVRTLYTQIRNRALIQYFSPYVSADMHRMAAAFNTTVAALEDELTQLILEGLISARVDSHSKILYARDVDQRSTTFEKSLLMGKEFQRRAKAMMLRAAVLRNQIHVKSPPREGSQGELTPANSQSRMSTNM
# Chain of COPS2 (P61201 whole entry): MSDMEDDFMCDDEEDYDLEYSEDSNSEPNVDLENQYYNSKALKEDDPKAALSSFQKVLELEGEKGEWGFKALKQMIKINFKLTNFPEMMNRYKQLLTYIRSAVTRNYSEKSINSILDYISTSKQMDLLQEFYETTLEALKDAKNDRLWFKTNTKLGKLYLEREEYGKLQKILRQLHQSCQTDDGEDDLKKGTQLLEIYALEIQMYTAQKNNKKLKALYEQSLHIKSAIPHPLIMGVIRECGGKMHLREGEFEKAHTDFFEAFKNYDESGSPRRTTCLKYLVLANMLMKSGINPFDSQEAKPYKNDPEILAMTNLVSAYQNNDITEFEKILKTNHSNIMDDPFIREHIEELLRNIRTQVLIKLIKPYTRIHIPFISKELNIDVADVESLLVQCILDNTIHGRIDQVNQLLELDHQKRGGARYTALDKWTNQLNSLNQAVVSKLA
# Chain of UniProt Q9H9Q2 (Q9H9Q2 whole entry): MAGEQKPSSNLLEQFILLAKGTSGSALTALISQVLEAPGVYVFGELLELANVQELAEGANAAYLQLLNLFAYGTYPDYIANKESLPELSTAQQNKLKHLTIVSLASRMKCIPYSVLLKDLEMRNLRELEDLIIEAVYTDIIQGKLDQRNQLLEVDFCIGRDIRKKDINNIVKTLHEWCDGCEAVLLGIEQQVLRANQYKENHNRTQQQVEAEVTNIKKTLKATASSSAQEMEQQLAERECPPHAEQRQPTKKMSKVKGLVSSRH
substance,measurement,setting,value
"COPS2, P61201",cross-linked residues,[1],K426 - K243
same,cross-linked residues,[2],K426 - K199
"GPS1, Q13098",cross-linked residues,[1],K467 - K406
same,cross-linked residues,[3],K158 - K19
